High-throughput results: PubChem, National Center for Advancing Translational Sciences (NCATS)
Rows were chosen to be rich in hits. Some 6.6% of all compounds tested hit in one or more screens of this group.
KB-V1 MDR tox: qHTS assay for MDR1-selective chemotherapeutics: Primary screen using the drug-selected MDR subline cells KB-V1. Potency, µM (series often up to 46.1 µM), most hits filed as cytotoxic. 400,000 compounds, 3.4% hits. KB-V1 MDR cells viability, CellTiter-Glo, 72 h. AID 1347076, 2019; note: nearly all actives have a fitted effect of over 60% in size
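Luminescent ATP read-out (CellTiter-Glo, 10 min) measures survival of drug-selected KB-V1 MDR cells after 72 h, 37 degrees C compound exposure. Medium: phenol-red-free DMEM, 10% FBS. Values from fitted concentration-response curves.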
HepG2 viability: qHTS for Inhibitors of TGF-b: Cytotox Counterscreen; HepG2 CAGA-GFP viability, ATP luminescence, 18 h; Potency, µM (series often up to 46.1 µM), actives largely listed as cytotoxic; 410,000 compounds, 0.76% hits
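HepG2 CAGA-GFP cells (1000/well, DMEM with 1% FBS) received compound, then TGF-beta at 500 pg/mL final, and were incubated 18 hours at 37 degrees C. Viability was read by CellTiter-Glo luminescence. Media-only wells were set as complete cell-killing and DMSO as no toxicity.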
TGFb SMAD3 inh: qHTS for Inhibitors of TGF-b; HepG2 CAGA-GFP TGF-b/SMAD3 reporter, GFP fluorescence, 18 h; TGF-beta stimulated, 500 pg/mL final; Potency, µM (highest dose often 46.1 µM), most hits filed as inhibitors; 410,000 compounds, 1.2% hits; AID 588855, 2011; note: nearly all actives have a fitted effect of over 65% in size
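Cell-based qHTS in HEPG2 carrying a CAGA-GFP Smad reporter; compounds added before 500 pg/mL final TGF-beta, 18 h incubation at 37 degrees C, GFP fluorescence quantified per cell by imaging cytometry.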
HT1080NT lethal: qHTS for induction of synthetic lethality in tumor cells producing 2HG: qHTS for the HT-1080-NT fibrosarcoma cell line | HT-1080-NT fibrosarcoma viability, CellTiter-Glo ATP luminescence, 48 h | Potency, µM (titrated, usually from 46.1 µM), most hits filed as cytotoxic | 360,000 compounds, 1.6% hits;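 note: NT is the 2HG producing partner of a matched IDH1 knockdown line; nearly all actives have a fitted effect of over 55% in size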
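Compounds were tested in concentration-response format on HT-1080-NT cells for 48 hours at 37 degrees C. Cell viability came from CellTiter-Glo luminescence; curves were classified by r2, response magnitude and activity.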
HT1080 IDH1KD tx: qHTS for induction of synthetic lethality in tumor cells producing 2HG: qHTS for the HT-1080-IDH1KD cell line | 360,000 compounds, 2% hits | AID 686971, 2013 | HT-1080 IDH1 knockdown viability, ATP luminescence, 48 h | Potency, µM (titrated, usually from 46.1 µM), most hits filed as cytotoxic
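Assay cells: HT-1080 with IDH1 knockdown, 750 per well, RPMI/5% FBS. Exposure: 48 h at 37 °C following 2 h pre-incubation. Read: CellTiter-Glo luminescence; fitted concentration-response, curve class assigned.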
KB-3-1 cytotox: qHTS assay for MDR1-selective chemotherapeutics: Primary screen using the parental adenocarcinoma cell KB-3-1; Potency, µM (top dose mostly 46.1 µM), most hits filed as cytotoxic; KB-3-1 viability, CellTiter-Glo ATP luminescence, 72 h; 400,000 compounds, 1.4% hits; note: nearly all actives have a fitted effect of over 60% in size
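Cytotoxicity in the drug-sensitive parental line KB-3-1 was scored as loss of CellTiter-Glo luminescence following 72 h incubation with compound. Values come from curve fitting of normalized concentration-response data.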
Numbers stand for hits. Calls come from the whole dose curve; as a rule, active = well fitted curve in the direction sought with a large enough effect; inconclusive = small, poorly fitted or top-dose-only effect, or another doubt; inactive = no such curve, though single readings can be large; an effect the other way counts as inactive or inconclusive.

COc1ccccc1-c1nnc2sc(-c3ccc(N(C)C)cc3)nn12 was read as KB-V1 MDR tox 0.058µM, HepG2 viability inactive, TGFb SMAD3 inh inconclusive, HT1080NT lethal 0.92µM, HT1080 IDH1KD tx 0.52µM and KB-3-1 cytotox 0.29µM.
For CC(=O)Nc1ccc(N2CCN(Cc3ccccc3F)CC2)cc1 the results were KB-V1 MDR tox inactive, HepG2 viability inactive, TGFb SMAD3 inh inactive, HT1080NT lethal inactive, HT1080 IDH1KD tx inactive and KB-3-1 cytotox inactive.
`O=C(NNc1nc(-c2ccc(Cl)cc2)cs1)c1ccco1` gave KB-V1 MDR tox 21µM, HepG2 viability inactive, TGFb SMAD3 inh inconclusive, HT1080NT lethal inactive, HT1080 IDH1KD tx inconclusive and KB-3-1 cytotox inconclusive.
CCC(C(=O)NCc1ccco1)N(C(=O)CNS(=O)(=O)c1ccccc1)c1ccc(OC)cc1 (configuration not stated) was read as KB-V1 MDR tox 23.1µM, HepG2 viability inactive, TGFb SMAD3 inh inactive, HT1080NT lethal inactive, HT1080 IDH1KD tx inactive and KB-3-1 cytotox inactive.
Screening COC(=O)c1ccc(/C=C/C(=O)c2cccc(OC)c2)cc1 returned KB-V1 MDR tox inactive, HepG2 viability inactive, TGFb SMAD3 inh inconclusive, HT1080NT lethal inconclusive, HT1080 IDH1KD tx 23.1µM and KB-3-1 cytotox inactive.
Screening CCOc1ccc(C(=O)Nc2ccc3c(c2)CCCN3S(=O)(=O)c2ccc(C)cc2)cc1 returned KB-V1 MDR tox inactive, HepG2 viability inactive, TGFb SMAD3 inh inconclusive and KB-3-1 cytotox inconclusive.
`COc1ccc(-n2cc(CNC3CCN(C)CC3)c(-c3cccc(F)c3)n2)cc1` gave KB-V1 MDR tox inactive, HepG2 viability 11µM, TGFb SMAD3 inh inconclusive, HT1080NT lethal 21µM, HT1080 IDH1KD tx 21µM and KB-3-1 cytotox inconclusive.
CCOCCCn1c(SCC(=O)Nc2ccccc2CC)nc2ccccc2c1=O was read as HepG2 viability inactive and TGFb SMAD3 inh inconclusive.
`CCCCOC(=O)c1ccc(-c2ccc(/C=N/NC(=S)NCC)o2)cc1` gave KB-V1 MDR tox inactive, HepG2 viability inactive, TGFb SMAD3 inh inactive, HT1080NT lethal 2.8µM, HT1080 IDH1KD tx inactive and KB-3-1 cytotox inactive.
For CC(C)(C)n1ncc2c(=O)n(Cc3cccc(Oc4ccccc4)c3)cnc21 the results were HepG2 viability inactive and TGFb SMAD3 inh inactive.
For COc1cc2cc(C(c3nnnn3C3CCCCC3)N(C)C3CCCCC3)c(=O)[nH]c2cc1OC (configuration not stated) the results were KB-V1 MDR tox 23µM, HepG2 viability inactive, TGFb SMAD3 inh inconclusive, HT1080NT lethal inconclusive, HT1080 IDH1KD tx inconclusive and KB-3-1 cytotox 21µM.
Screening CCCc1cc(=O)[nH]c(SCC(=O)c2cc(C)n(CC(F)(F)F)c2C)n1 returned KB-V1 MDR tox 16.4µM, HepG2 viability inactive, TGFb SMAD3 inh inactive, HT1080NT lethal inactive, HT1080 IDH1KD tx inactive and KB-3-1 cytotox inactive.
`CCOC(=O)COc1cccc2c(=O)n(CC(=O)NCc3ccc4c(c3)OCO4)ccc12` gave KB-V1 MDR tox inactive, HepG2 viability inactive, TGFb SMAD3 inh inactive, HT1080NT lethal 4.61µM, HT1080 IDH1KD tx inconclusive and KB-3-1 cytotox inconclusive.
CCCCNC(=NCc1cccc(C(F)(F)F)c1)Nc1ccccc1 was read as KB-V1 MDR tox 20.6µM, HepG2 viability inactive, TGFb SMAD3 inh inactive, HT1080NT lethal inconclusive, HT1080 IDH1KD tx 23.1µM and KB-3-1 cytotox inconclusive.
Cc1cc(NC(=O)COC(=O)C(Nc2ccc(C(F)(F)F)cc2Cl)C(C)C)no1 (configuration not stated) was read as KB-V1 MDR tox inactive, HepG2 viability inactive, TGFb SMAD3 inh inconclusive, HT1080NT lethal 18µM, HT1080 IDH1KD tx inconclusive and KB-3-1 cytotox inactive.
`CCOC(=O)c1cnc(-n2nc(C)cc2C)nc1Nc1ccc(OC)cc1` gave KB-V1 MDR tox inactive, HepG2 viability inactive, TGFb SMAD3 inh inactive, HT1080NT lethal inactive, HT1080 IDH1KD tx inactive and KB-3-1 cytotox inactive.
COC(=O)c1ccc(-n2c(C)cc(-c3csc(NC(=O)c4ccc(S(=O)(=O)N(C)C)cc4)n3)c2C)cc1 was read as KB-V1 MDR tox inactive, HepG2 viability 12.6µM, TGFb SMAD3 inh inconclusive, HT1080NT lethal inactive, HT1080 IDH1KD tx inactive and KB-3-1 cytotox inactive.
`COc1ccc(C(=O)/C=C/c2ccccc2)c(OC)c1` gave KB-V1 MDR tox inactive, HepG2 viability inactive, TGFb SMAD3 inh inconclusive, HT1080NT lethal inactive, HT1080 IDH1KD tx inconclusive and KB-3-1 cytotox inconclusive.
`Nc1cc(=O)[nH]c(SCc2csc(-c3ccccc3)n2)n1` gave KB-V1 MDR tox 16.4µM, HepG2 viability inactive, TGFb SMAD3 inh inactive, HT1080NT lethal inactive, HT1080 IDH1KD tx inactive and KB-3-1 cytotox inconclusive.
Screening CCCn1c(=O)n(-c2cc(Cl)c(OC)cc2OC)c(=O)c2c3c(sc21)CN(C(C)=O)CC3 returned KB-V1 MDR tox inactive, HepG2 viability inactive, TGFb SMAD3 inh inactive and KB-3-1 cytotox inactive.
Cc1ccc(-c2cn(-c3ccc(OC(F)F)cc3)c3[n+]2CCCCC3)cc1 was read as KB-V1 MDR tox inactive, HepG2 viability inactive, TGFb SMAD3 inh inactive, HT1080NT lethal inconclusive, HT1080 IDH1KD tx inactive and KB-3-1 cytotox inactive.
CCCNC(=O)c1csc2c1CCCCC2 was read as KB-V1 MDR tox inactive, HepG2 viability inactive, TGFb SMAD3 inh inactive, HT1080NT lethal inactive, HT1080 IDH1KD tx inactive and KB-3-1 cytotox inactive.
`O=C1CC(=C(c2ccccc2)c2ccccc2)C(=O)N1CCCCN1CCN(c2ccccc2)CC1` gave KB-V1 MDR tox inconclusive, HepG2 viability inactive, TGFb SMAD3 inh inconclusive, HT1080NT lethal 18µM, HT1080 IDH1KD tx 16µM and KB-3-1 cytotox 21µM.
For COc1ccc(Nc2ncc3c(n2)CCN(Cc2cccc(F)c2F)C3)c(OC)c1 the results were KB-V1 MDR tox inactive, HepG2 viability inactive, TGFb SMAD3 inh inactive and KB-3-1 cytotox inconclusive.
COc1ccc2nc(NC(=O)CCc3cc(OC)c(OC)c(OC)c3)sc2c1 was read as KB-V1 MDR tox 20.6µM, HepG2 viability inactive, TGFb SMAD3 inh inactive, HT1080NT lethal inactive, HT1080 IDH1KD tx inactive and KB-3-1 cytotox inactive.
`O=CNc1cc(-c2ccc(C(=O)NC3CC3)cc2)cn2c(-c3ccc(F)c(Cl)c3)cnc12` gave KB-V1 MDR tox inconclusive, HepG2 viability inactive, TGFb SMAD3 inh inconclusive, HT1080NT lethal inconclusive, HT1080 IDH1KD tx inconclusive and KB-3-1 cytotox inconclusive.
Screening CN(C)CCCn1c(SCC(=O)Nc2nc(-c3cccc(Br)c3)cs2)nc2ccccc2c1=O returned KB-V1 MDR tox inconclusive, HepG2 viability inactive, TGFb SMAD3 inh inconclusive, HT1080NT lethal 21µM, HT1080 IDH1KD tx 16µM and KB-3-1 cytotox inconclusive.
For Cc1ccc(Cl)cc1N1CCN(C(=O)CCCCCn2c(=O)[nH]c3ccccc3c2=O)CC1 the results were KB-V1 MDR tox inactive, HepG2 viability inactive, TGFb SMAD3 inh inactive and KB-3-1 cytotox inactive.
